# This is a sample that favours compounds with a hit; in the whole collection about 4.3% have one here.
# GLP1R ag: agonists of human GLP-1 receptor; P43220; HEK293 GLP-1R CRE-luciferase, luminescence, 4-6 h; cells express a hypersensitive GLP-1R form; Potency, µM (doses to about 45.6 µM), without a hit: at the top dose activation, hits mostly activators; 0.007% of 380,000 active; AID 624172; also: potency is read from the fitted curve at half-maximal effect; % of control where 0% means no effect
# Target sequence (P43220 whole entry, looked up): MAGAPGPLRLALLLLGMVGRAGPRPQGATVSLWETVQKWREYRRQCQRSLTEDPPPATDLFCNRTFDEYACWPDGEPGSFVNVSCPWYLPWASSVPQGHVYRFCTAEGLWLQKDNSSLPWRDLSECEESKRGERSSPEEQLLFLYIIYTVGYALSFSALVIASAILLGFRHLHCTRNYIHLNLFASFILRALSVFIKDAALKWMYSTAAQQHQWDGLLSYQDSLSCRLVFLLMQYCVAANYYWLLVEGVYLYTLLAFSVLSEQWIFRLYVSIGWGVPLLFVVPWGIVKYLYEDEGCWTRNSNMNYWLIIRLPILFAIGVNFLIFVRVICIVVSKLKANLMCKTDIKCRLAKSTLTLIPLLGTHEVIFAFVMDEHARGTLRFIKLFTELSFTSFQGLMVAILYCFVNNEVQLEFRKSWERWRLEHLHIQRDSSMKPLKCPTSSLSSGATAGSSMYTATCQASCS
# DRD3 agonist: activates the human D3 dopamine receptor; P35462; D3R DiscoveRx beta-arrestin cells, luminescence, 90 min; max activation, %; 0.58% of 410,000 active; in the data active = max activation above about 30%; also: 0% is about no effect
#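 Cells at 1500/well, incubated overnight, then treated with pinned compounds (dopamine as control) for 90 min at 37 degrees C. DiscoveRx reagent added for 30 - 60 minutes at room temperature; luminescence read.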
# GLP1R inv ag: inverse agonists of human GLP-1 receptor. HEK293 GLP-1R CRE-luciferase, luminescence, 24 h; GLP-1R form is constitutively active. 1.6% of 410,000 active. P43220. Potency, µM (top dose mostly 38.3 µM), for the others: top-dose activity change, negative = inhibition, usual class: inhibitors. AID 624417; also: potency is read from the fitted curve at half-maximal effect; % is scaled to controls: 0 for no effect and ±100 for the full control effect; nearly all actives have a fitted effect of over 55% in size
#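 Inverse agonism was detected as reduced cAMP-driven luciferase luminescence after 24 h compound treatment. The cells were HEK293 clones expressing constitutively active human GLP-1R with the reporter. Reporter-only and GPR119 cell lines served as counterscreen controls.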
# DRD3 antagonist: antagonists of human D3 dopamine receptor. P35462. D3R cells, DiscoveRx beta-arrestin luminescence, antagonist mode; hits give low values. max response, negative = inhibition, %. 2.5% of 360,000 active; in the data active = max response below about -50%; inconclusive = no clear call, values can overlap the other calls; also: % is scaled to controls: 0 for no effect and ±100 for the full control effect
#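 Cells expressing the human receptor were seeded at 1500 cells/well, incubated overnight at 37 degrees C in 5% CO2, then exposed to library compounds with dopamine controls for 90 minutes at 37 degrees C before luminescent detection.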
# The depositor's hits bear a star; ? = inconclusive; . = not tested or not shown. Unless noted, calls follow the shape of the dose curve; as a rule, active = well fitted curve in the direction sought with a large enough effect; inconclusive = small, poorly fitted or top-dose-only effect, or another doubt; inactive = no such curve, though single readings can be large; an effect the other way counts as inactive or inconclusive.
SMILES,GLP1R ag,DRD3 agonist,GLP1R inv ag,DRD3 antagonist
COc1ccc(CN2C(=O)C(O)(CC(=O)c3ccc4c(c3)OCO4)c3ccccc32)cc1OC (centres undefined),24%,36*,2%,3
COc1cc(Cl)c(C)cc1NC(=O)c1cc2c(=O)oc3ccccc3c2s1,-1%,6,11%,.
CCOC(=O)c1c(C)nc2c(c1-c1cc(OC)ccc1OC)C(=O)c1ccccc1-2,3%,1,23%,8
COCc1ccc(O)c2ncccc12,-10%,-26,?,-78*
O=C1c2ccccc2S(=O)(=O)c2cc(C(=O)N3CCN(c4ccc(Cl)cn4)CC3)ccc21,8%,44*,12%,22
CC(C)Oc1ccc(CN2CCCC(CO)(Cc3ccc(F)cc3)C2)cc1 (centres undefined),14%,-24,11µM*,?
C[C@@H](C(=O)O)c1ccc(C2CCCCC2)c2ccccc12,-1%,.,.,.
Cc1ccc(-c2n[nH]c(=S)c3ccccc23)cc1S(=O)(=O)NCC1CCCO1 (centres undefined),30%,4,77%,-1
Cc1cc(-c2ccc(C)c(S(=O)(=O)NCCCN3CCN(c4ccccc4F)CC3)c2)on1,6%,4,?,-68*
COc1ccc(CNc2oc(/C=C/c3cc(OC)c(OC)c(OC)c3)nc2C#N)cc1,.,15,5%,.
COC(=O)COc1cccc(NS(=O)(=O)c2ccc(NC(C)=O)cc2)c1,0%,-6,6%,-64*
COc1nc(SC)nc(Cl)c1Cc1ccc(OC(C)C)cc1,3%,-13,?,6
CC(=O)Nc1ccc(-c2ccnc3c2CC(C)(C(=O)Nc2ccccc2)O3)cc1 (centres undefined),14%,2,-20%,-23
C=CCN(CC=C)CC(O)CN(c1cc([N+](=O)[O-])ccc1OC)S(=O)(=O)c1ccccc1 (centres undefined),7%,-41,?,-84*
Cc1ccc(NC(=S)NCc2ccccc2)cc1S(=O)(=O)N1CCCCC1,2%,-4,11µM*,-2
COc1ccccc1CNC(=O)CSc1cc(C)[nH]c(=O)n1,-1%,-10,1%,.
COc1cc(C(=O)NC(c2ccccc2Cl)c2cc(Cl)c3cccnc3c2O)cc(OC)c1OC (centres undefined),.,10,?,.
COCCNC(=O)C1CCCN(C(=O)Cc2ccc(F)cc2)CC1 (centres undefined),-7%,10,9%,28
Cc1cccc(C)c1C(O)c1ncc(-c2cccc(C(F)(F)F)c2)[nH]1 (centres undefined),-2%,-3,?,-61*
CC1CN(c2ncnc3c2c(-c2ccccc2)cn3-c2ccc(F)cc2)CC(C)O1 (centres undefined),12%,-35,4µM*,-92*
O=C(NC1CCN(Cc2ccccc2)CC1)C1COc2ccccc2O1 (centres undefined),-3%,1,-36%,-78*
FC(F)(F)c1cccc(N2CCN(C(=S)NC3CCCCC3)CC2)c1,-1%,2,?,15
FC(F)(F)c1nc(-c2cccs2)ncc1-c1nnnn1-c1ccc(Cl)cc1,-15%,29,7.1µM*,-19
O=C(COc1ccccc1-c1ccccc1)N/N=C/c1ccc2ccccc2c1,21%,2,1µM*,-3
COc1ccc2c(c1)c(CC(=O)Nc1ccc(C(C)=O)cc1)c(C)n2C(=O)c1ccc(Cl)cc1,-1%,-10,?,-30
SMILES,GLP1R ag,DRD3 agonist,GLP1R inv ag,DRD3 antagonist
CCOC(=O)c1ccc(NC(=O)C2CC(O)CN2S(=O)(=O)c2ccc(C)cc2)cc1 (centres undefined),20%,-18,14%,-54*
O=c1nc2ccccc2c2n1CC(CN1CCN(C(c3ccccc3)c3ccccc3)CC1)N2 (centres undefined),3%,-10,-34%,-77*
CCc1ccc(-n2nc(C)c3c(C(=O)Nc4cccc(C(F)(F)F)c4)cc(C)nc32)cc1,.,19,2.2µM*,.
CCCCN1CC(COCc2ccccc2)Oc2cccc(Oc3ccccc3)c2S1(=O)=O (centres undefined),0%,-1,?,-11
CC[n+]1ccc(C)c2cc(P(=O)(c3ccccc3)c3ccccc3)ccc21,6%,-28,-19%,-58*
Cc1ccccc1N1CCN(Cc2cc3c(cc2[N+](=O)[O-])OCO3)CC1,-3%,-17,?,-8
CCOc1ccc(C(=O)CCC(=O)NNC(=O)CCN2CCN(c3ccccc3)CC2)cc1,0%,-4,-3%,-63*
Cc1ccc(NC(=O)NCCN2CCCCC2)cc1Cl,3%,-23,?,-9
C=CCNC(=O)c1c(CSc2ccc(Cl)cc2)noc1C(=O)NCc1ccccc1,2%,-9,7.9µM*,-2
O=S(=O)(/C(=C/c1ccc(C(F)(F)F)cc1)c1nc2ccccc2[nH]1)c1ccccc1,-7%,-29,1.8µM*,-77*
Cc1ccc(C2=NN(C(=O)c3cccs3)C(c3ccccc3O)C2)cc1 (centres undefined),-9%,2,9%,24
O=C(CC1SC(=Nc2ccc(OC(F)F)cc2)N(CCC2=CCCCC2)C1=O)Nc1ccccc1F (centres undefined),-9%,-2,?,-10
COc1ccc(-n2cc(-c3ccccc3)c3c(N4CCCC(C)C4)ncnc32)cc1 (centres undefined),.,6,-19%,.
O=C(Nc1cc(Cl)cc(Cl)c1)c1cccc(OC(F)F)c1,-4%,6,13µM*,8
OC1(c2cccc(C(F)(F)F)c2)CCN(c2ncnc3c2[nH]c2ccc(F)cc23)CC1,-26%,40*,?,-25
Cc1ccc(C)c(C(=O)C(C)OC(=O)c2cccn2C)c1 (centres undefined),6%,-1,?,-51*
CCOc1ccc(OCC)c(NC(=O)CCc2nc3cccnc3n2-c2ccccc2)c1,.,-14,11%,.
COc1ccc(Cl)cc1NC(=O)Cn1cc(S(=O)(=O)Cc2cccc(Cl)c2)c2ccccc21,.,3,?,.
CCCCN(C)C(=O)c1ccc2c(c1)N(CC)C(=O)c1ccccc1S2=O (centres undefined),6%,6,18%,0
Cc1ccc(O)c(CP(=O)(c2ccccc2)c2ccccc2)c1,-3%,1,-17%,11
S=C(Nc1ccc(Cl)cc1)NC1CC2CCC(C1)N2Cc1ccccc1 (centres undefined),9%,-14,7.1µM*,-76*
COc1ccc(-c2ccc3c(c2)c(Sc2ccccc2)c(-c2cc(OC)cc(OC)c2)n3C)cc1,-6%,-5,-24%,0
CCCn1c(=O)c(C(=O)Nc2ccccc2C(=O)OCC)c(O)c2ccccc21,-14%,37*,4%,28
O=C(CN1CCN(C2CCCCC2)CC1)Nc1ccc(Br)cc1,6%,-20,?,-53*
CCOC(=O)CCCNC(=O)c1cncc(Br)c1,-13%,31*,-2%,-6
Cc1ccc(OCC(=O)N(c2ccc(C)cc2)S(=O)(=O)c2ccc(Cl)cc2)cc1,.,-19,4%,.
COc1cc(C2C(C(C)=O)=C(O)C(=O)N2CCc2c[nH]c3ccccc23)ccc1O (centres undefined),-8%,0,1%,-56*
COc1ccc(CN2CCC(C(=O)c3cccc(Cl)c3)CC2)cc1,-2%,-17,-5%,-27

# Compound activity deposited in PubChem BioAssay by National Center for Advancing Translational Sciences (NCATS).
